Only some compounds are listed: those with a hit (about 3.5% of all), similar ones and a draw of the others.
mHTT CaM bind: inhibitors of human mutant huntingtin-calmodulin interaction. AID 1671202. inhibition, % at 15 µM. actives 3.6% (n = 190,000). AlphaScreen His-mHTT/GST-CaM binding, luminescence;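 further: 0% = both proteins with DMSO and 100% = one protein alone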
Pf apPOL block: Pf-apPOL DNA polymerase inhibition; inhibition, % at 10 µM; AID 1794808; actives 0.25% (n = 210,000); Recombinant Pf-apPOL, molecular beacon fluorescence, 1.5 h
* hit, by the source's call. No stated cut-off is given here; in the data, active means inhibition above about 50%; inactive means the rest.

`OCCn1c(-c2ccc(I)cc2)csc1=Nc1ccccc1` gave mHTT CaM bind 66* and Pf apPOL block -2.
For O=C(C1CCN(c2nnc(-c3ccccc3)o2)CC1)N1CCOCC1 the results were mHTT CaM bind -5 and Pf apPOL block -1.
For COc1ccc(Cl)cc1NC(=O)Nc1ccc2c(c1)N(C)C(=O)C(C)(C)CO2 the results were mHTT CaM bind -3 and Pf apPOL block -5.
COc1cc(-c2nc(N3CCCC(C)C3)c3ccccc3n2)cc(OC)c1OC (configuration not stated) was read as mHTT CaM bind -5 and Pf apPOL block -2.
Screening O=C(Nc1ccc(-c2nc3cc(Cl)ccc3o2)cc1)c1ncn[nH]1 returned mHTT CaM bind 83* and Pf apPOL block -180.
O=C1C(=C(c2ccccc2)c2ccccc2)C(=O)c2ccccc21 was read as mHTT CaM bind 61* and Pf apPOL block -11.
CC(C)(C)N=C1Nc2ccccc2NC12CCCN(C(=O)c1ccccc1)C2 (configuration not stated) was read as mHTT CaM bind 82* and Pf apPOL block -5.
Screening CC(C)Cc1nc(SCC(=O)Nc2ccccc2)n[nH]1 returned mHTT CaM bind -4 and Pf apPOL block 2.
Screening Cc1c(NC(=O)c2ccccc2F)cccc1-c1nc2cc(Cl)ccc2o1 returned mHTT CaM bind -18 and Pf apPOL block 3.
Screening CCCCNC(=O)NC1(C(F)(F)F)Oc2ccc(Cl)cc2O1 (configuration not stated) returned mHTT CaM bind -9 and Pf apPOL block 0.
For Cc1nc2ccccc2n1CC(O)COc1ccccc1Cl (configuration not stated) the results were mHTT CaM bind 58* and Pf apPOL block -5.
O=C(CC1CCN(C(=O)C2CCCCC2)CC1)NCCc1c[nH]c2ccc(Cl)cc12 was read as mHTT CaM bind 100* and Pf apPOL block -3.
CS(=O)(=O)N1CCN(c2ccc([N+](=O)[O-])c(Sc3nnnn3-c3ccccc3)c2)CC1 was read as mHTT CaM bind -4 and Pf apPOL block -4.
For CCOC(=O)c1c(C)oc2ccc(OC(=O)C3CCCCC3)cc12 the results were mHTT CaM bind -30 and Pf apPOL block -3.
COc1ccc(OC)c2sc(N(CCN(C)C)C(=O)c3cccc(SC)c3)nc12 was read as mHTT CaM bind 18 and Pf apPOL block 2.
Screening O=c1oc2cc3occ(-c4ccc(F)cc4)c3cc2c2c1CCCC2 returned mHTT CaM bind -3 and Pf apPOL block 3.
Screening O=C1c2ccccc2C(=O)c2c1oc1c3c(ccc21)OCN(CCC1=CCCCC1)C3 returned mHTT CaM bind 79* and Pf apPOL block -1.
COc1ccc(-c2cc(C(F)(F)F)n3ncc(C(=O)NCc4cccs4)c3n2)cc1 was read as mHTT CaM bind -10 and Pf apPOL block -2.
COc1ccc(N=Cc2cc([N+](=O)[O-])ccc2O)cc1OC was read as mHTT CaM bind 6 and Pf apPOL block -5.
For COC(=O)C1CN(CCc2ccccc2)CCS(=O)(=O)N1Cc1ccc(Cl)cc1 (configuration not stated) the results were mHTT CaM bind 71* and Pf apPOL block -4.
CCN1c2ccccc2NC2N=C(OC)C(c3ccccc3)C21 (configuration not stated) was read as mHTT CaM bind 41 and Pf apPOL block -2.
For Cc1ccc(C2CN(C(=O)c3ccccc3)CC2C(=O)NCC2CC2)cc1 (configuration not stated) the results were mHTT CaM bind 1 and Pf apPOL block -3.
For COc1ccc(-n2cc(-c3ccccc3)c3c(NCc4ccccn4)ncnc32)cc1 the results were mHTT CaM bind 8 and Pf apPOL block -5.
`O=C(O)c1cccc2c1NC(C(=O)O)C1CC=CC21` (configuration not stated) gave mHTT CaM bind 77* and Pf apPOL block 4.
`CCN1C(=O)NC(=O)/C(=C/c2cn(CCOc3ccccc3F)c3ccccc23)C1=O` gave mHTT CaM bind 12 and Pf apPOL block -1.
Screening Cc1ccc(S(=O)(=O)c2ccc(Cl)cc2)cc1S(=O)(=O)Nc1ccc(C(=O)O)cc1 returned mHTT CaM bind -2 and Pf apPOL block 3.
`CN1c2ccccc2C(C)(C)C12C=Cc1cc([N+](=O)[O-])ccc1O2` (configuration not stated) gave mHTT CaM bind -4 and Pf apPOL block -6.
CCOC1=NN(c2ccc([N+](=O)[O-])cc2)C(=O)/C1=C/c1ccccc1OCC was read as mHTT CaM bind 22 and Pf apPOL block 2.
Screening Cc1cccc(NC(c2cccnc2)c2ccc3ccc(C)nc3c2O)n1 (configuration not stated) returned mHTT CaM bind 90* and Pf apPOL block -6.
C=CCSc1nnc2c(n1)OC(c1ccc(OCC)cc1)N(C(C)=O)c1ccccc1-2 (configuration not stated) was read as mHTT CaM bind 55* and Pf apPOL block -9.
For COc1cccc(/C=C2N=C(/C=C/c3cccc(Cl)c3Cl)OC/2=O)c1OC the results were mHTT CaM bind 4 and Pf apPOL block 7.
COc1c(Br)cc(Br)cc1/C=C1/C(=O)N(c2ccccc2)N=C1C was read as mHTT CaM bind 69* and Pf apPOL block -3.
`Nc1ccc(-c2nc3ccc(N)cc3[nH]2)cc1` gave mHTT CaM bind 22 and Pf apPOL block -8.

Screening data as filed in PubChem BioAssay.
